# NOD2-RIPK2 inh – inhibitors of human NOD2-RIPK2 interaction | CHO BLA complementation NOD2-RIPK2, CCF4 ratio | inhibition, % at 4.98 µM | 360,000 compounds, 0.38% hits | AID 624267; in the data active = inhibition above about 21%;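 also: 0% = vehicle only and 100% = reference blocker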
# TLR9-MyD88 block – inhibitors of human TLR9-MyD88 binding. AID 504734. inhibition, % at 4.98 µM. CHO BLA complementation TLR9-MyD88, CCF4 FRET ratio. Q9NR96+Q99836. 340,000 compounds, 0.21% hits;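 active = inhibition above the mean over all tested compounds plus 3 SD, cut at about 21% in these data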;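 also: 0% = DMSO only wells and 100% = clavulanate BLA inhibitor control wells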
# Neddyl block – inhibitors of human cullin neddylation | TR-FRET cullin neddylation, biochemical | inhibition, % at 25 µM | 360,000 compounds, 0.58% hits | AID 651699; in the data active = inhibition above about 36%
# GC-A act – GC-A (human) enzyme activation; P16066; HEK293 GC-A cells, cGMP TR-FRET, EC30 ANP; 0% at EC30 ANP, 100% saturating ANP; activation, % at 10 µM; 370,000 compounds, 0.14% hits; in the data active = activation above about 40%
# NPR2 activator – GC-B (human) receptor activation | activation, % at 10 µM | P20594 | HEK293-GC-B cells, CNP EC30, cGMP TR-FRET; 0% at EC30 CNP, 100% saturating CNP | 370,000 compounds, 0.11% hits;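 active = activation at 10 µM reaching about 35% in either raw or pattern-adjusted values, limit read from the data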
# Target sequence (P20594 whole entry, looked up): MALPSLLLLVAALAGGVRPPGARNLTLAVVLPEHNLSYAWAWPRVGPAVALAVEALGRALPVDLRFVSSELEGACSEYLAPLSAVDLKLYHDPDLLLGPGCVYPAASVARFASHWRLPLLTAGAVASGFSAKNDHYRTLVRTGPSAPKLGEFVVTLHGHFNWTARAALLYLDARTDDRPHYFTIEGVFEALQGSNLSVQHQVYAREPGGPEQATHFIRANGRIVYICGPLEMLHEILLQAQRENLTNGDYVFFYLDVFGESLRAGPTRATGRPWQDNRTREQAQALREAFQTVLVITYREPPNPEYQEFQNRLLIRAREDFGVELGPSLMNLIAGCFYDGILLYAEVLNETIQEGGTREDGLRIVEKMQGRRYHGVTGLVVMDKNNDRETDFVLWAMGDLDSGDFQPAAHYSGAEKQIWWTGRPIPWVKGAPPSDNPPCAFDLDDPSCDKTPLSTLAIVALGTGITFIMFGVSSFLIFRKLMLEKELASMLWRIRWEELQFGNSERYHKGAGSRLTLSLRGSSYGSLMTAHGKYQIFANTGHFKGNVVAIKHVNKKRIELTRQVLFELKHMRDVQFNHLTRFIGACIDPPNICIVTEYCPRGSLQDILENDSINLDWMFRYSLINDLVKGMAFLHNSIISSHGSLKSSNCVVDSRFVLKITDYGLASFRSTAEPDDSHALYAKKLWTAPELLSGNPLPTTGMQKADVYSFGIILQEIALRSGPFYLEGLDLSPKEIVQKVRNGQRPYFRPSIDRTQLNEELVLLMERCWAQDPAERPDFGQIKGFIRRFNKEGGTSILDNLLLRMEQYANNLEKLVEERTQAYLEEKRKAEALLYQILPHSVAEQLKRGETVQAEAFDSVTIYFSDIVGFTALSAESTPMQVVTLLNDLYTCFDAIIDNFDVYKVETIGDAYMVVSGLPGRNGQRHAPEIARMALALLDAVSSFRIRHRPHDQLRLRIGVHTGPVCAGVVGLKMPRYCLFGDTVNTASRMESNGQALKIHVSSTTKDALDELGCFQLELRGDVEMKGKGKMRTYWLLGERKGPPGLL
# TLR4 MyD88 comp – inhibitors of human TLR4-MyD88 binding | HeLa CL3-4 TLR4/MyD88 BLA complementation, FRET ratio | 200,000 compounds, 0.18% hits | O00206+Q99836 | inhibition, % at 8.4 µM; in the data active = inhibition above about 25%;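 also: 0% = vehicle and 100% = reference inhibitor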
# TLR4-MyD88 conf – confirmation of human TLR4-MyD88 binding inhibitors; inhibition, % at 8.4 µM; shares compounds with TLR4 MyD88 comp; AID 941; 350 compounds, 50% hits; HeLa CL3-4 BLA complementation, CCF4 FRET ratio;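 active = mean inhibition across three repeat runs above about 25% carried over from the earlier screen, limit read from the data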;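 also: plate controls were DMSO only for no effect and clavulanic acid blocking BLA at full dose for full effect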
# BLA inh HeLa – counter-screen for TLR4-MyD88 inhibitors: beta-lactamase reporter inhibitors; HeLa BLA reporter, CCF4 FRET ratio; AID 1237; 350 compounds, 63% hits; inhibition, % at 8.4 µM; shares compounds with TLR4 MyD88 comp;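 active = mean inhibition over three repeats above about 26% taken from the earlier screen, limit read from the data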;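 also: HeLa cells stably expressing beta-lactamase reporter as counterscreen for TLR4-MyD88 inhibitors; 0% = DMSO and 100% = clavulanic acid full inhibition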
# * = called active by the depositor; i = inactive; / = not tested or not shown. Rows were chosen to be rich in hits. Some 1.2% of all compounds tested hit in one or more screens of this group.
SMILES,NOD2-RIPK2 inh,TLR9-MyD88 block,Neddyl block,GC-A act,NPR2 activator,TLR4 MyD88 comp,others
CCSc1nnc(-c2sc3nnc(-c4ccccc4)c(-c4ccccc4)c3c2N)o1,10.7,3.1,16.6,5.3,-10.0,40.0*,TLR4-MyD88 conf=46.7*;BLA inh HeLa=80.0*
COC(=O)c1ccc(-n2c(C)cc(C(=O)CCl)c2C)cc1,3.2,-1.8,0.0,20.2,-2.1,25.5*,TLR4-MyD88 conf=19.6;BLA inh HeLa=-6.5
CC1=NOC(=O)/C1=C\c1ccc(-c2ccc(Cl)cc2Cl)o1,-8.4,-11.4,-3.9,29.8,-0.4,27.9*,TLR4-MyD88 conf=11.0;BLA inh HeLa=-12.9
CCCCOC(=O)CSc1nnc(-c2cc(OC)c(OC)c(OC)c2)o1,-2.1,-1.4,12.7,-0.7,-6.5,25.9*,TLR4-MyD88 conf=17.1;BLA inh HeLa=-7.7
CCCCNC(=O)CSc1nc2ccsc2c(=O)n1C1CCN(C(=O)OCC)CC1,-3.6,-4.1,-16.0,-1.7,1.9,47.5*,TLR4-MyD88 conf=-4.0;BLA inh HeLa=-6.5
O=C(OCn1ncc(Cl)c(Cl)c1=O)c1ccc(F)cc1,/,/,/,/,/,26.9*,TLR4-MyD88 conf=28.7*;BLA inh HeLa=5.6
NC(=O)C1CCN(C(=O)c2ccc3nc(-c4ccccc4)c(-c4ccccc4)nc3c2)CC1,12.0,7.3,55.5*,-5.9,-4.1,/,
Nc1cc(-c2ccccc2)nn1Cc1ccc(Cl)cc1,1.7,-10.7,18.4,-1.9,-1.0,28.5*,TLR4-MyD88 conf=2.9;BLA inh HeLa=1.9
COc1ccc(-n2cc([N+](=O)[O-])c(=O)c3ccc(Cl)cc32)cc1,-7.1,0.2,-15.1,-2.0,-5.2,/,
CN1CC=C(c2ccc(C(F)(F)F)cc2)N(c2ccccc2)C1=O,/,/,/,2.3,3.9,/,
Cn1c(=O)c2cc(S(=O)(=O)N3CCN(CCO)CC3)ccc2n(C)c1=O,/,/,/,3.9,-6.4,/,
CC(=O)NC(C)(c1ccccc1)c1nc(-c2cnc3ccccc3c2)cs1 (configuration not stated),4.3,/,-23.1,-1.9,-3.4,/,
COCCN(CCOC)C(=O)[C@H](CCc1ccccc1)NC(=O)[C@H]1O[C@@H](n2cnc3c(N)ncnc32)[C@H](O)[C@@H]1O,/,/,/,0.5,1.6,/,
O=C(c1ccco1)N1N=C(c2cccs2)CC1c1ccccc1O (configuration not stated),-2.9,6.8,54.4*,-5.2,-12.3,/,
COc1ccc2oc(C(=O)NC3(C)CCS(=O)(=O)C3)c(C)c2c1 (configuration not stated),-6.8,2.4,57.9*,-0.2,-2.4,/,
COc1ccc(C2C(C(=O)N3CCN(c4ccccc4C)CC3)CC(=O)N2c2ccc(OC)cc2)cc1 (configuration not stated),/,/,/,0.4,-7.2,/,
Fc1ccc(CN2CCN(c3ncc(Cc4ccccc4)cn3)CC2)c(Cl)c1,/,/,/,1.6,0.4,/,
O=C(c1cccc(-c2nnc(-c3ccccc3)o2)c1)N1CCCCC1,8.7,-4.5,5.5,-1.7,6.4,28.0*,TLR4-MyD88 conf=-11.7;BLA inh HeLa=4.8
COc1cc2c3nnc(-c4ccccc4)c-3cn(Cc3ccccc3F)c2cc1OC,/,/,/,18.6,12.2,33.3*,TLR4-MyD88 conf=4.1;BLA inh HeLa=30.8*
CN1C(=O)c2cc(NS(=O)(=O)c3cccc(F)c3)ccc2OC[C@@H]2O[C@H](CC(=O)O)CC[C@H]21,/,/,/,-1.1,-5.4,/,
CCOc1ccc(-c2c(C(=O)N/N=C/c3ccc(OC(C)C)cc3)nnn2-c2nonc2N)cc1,-17.6,-4.5,36.8,-1.1,6.5,0.0,
CC(C)CCNC(=O)c1cn(CC(C)C)c(=O)c2c1c1ccccc1n2C,-5.0,4.2,12.9,-2.8,-0.6,/,
CCCn1c(=O)[nH]c(=O)c2c1nc(-c1ccccc1OC(F)F)n2CCOC,-9.0,-0.7,38.4,-3.0,-0.8,26.5*,TLR4-MyD88 conf=1.6;BLA inh HeLa=-3.3
Cc1cccc(C(=O)OCC(=O)NCc2cccs2)c1,-3.0,-6.8,0.1,-3.9,1.8,8.3,
O=C(O)C1CCN(C(=O)CSc2nc3cc(Cl)ccc3c(=O)n2Cc2ccccc2)CC1,-2.1,-9.1,-1.7,-4.8,-1.1,/,
SMILES,NOD2-RIPK2 inh,TLR9-MyD88 block,Neddyl block,GC-A act,NPR2 activator,TLR4 MyD88 comp,others
O=S(=O)(CCNC1CC1)NC1CCCCC1,5.4,-9.6,0.1,4.1,-1.5,/,
CC(=O)Oc1ccc2c(c1)Oc1cc(OC(C)=O)ccc1C21OC(=O)c2ccccc21,75.8*,70.5*,i,/,/,63.4*,TLR4-MyD88 conf=70.4*;BLA inh HeLa=93.4*
Fc1cccc(-c2nnn3c2nc(Cl)c2ccccc23)c1,-11.2,1.6,/,34.4,5.4,34.6*,TLR4-MyD88 conf=57.9*;BLA inh HeLa=40.8*
CCOC(=O)c1ccoc1CSCc1ccc(C(=O)OC)o1,-2.4,-0.2,-3.1,1.9,1.2,26.8*,TLR4-MyD88 conf=-4.4;BLA inh HeLa=-3.9
CCn1c(SCC(=O)NCc2ccccc2)nc2nc3c(cc2c1=O)CCCC3,2.8,2.4,0.5,-6.0,-3.8,25.4*,TLR4-MyD88 conf=-4.1;BLA inh HeLa=3.7
COc1cc2c3nnc(-c4ccc(F)cc4)c-3cn(Cc3ccccc3F)c2cc1OC,20.0,19.5,2.1,18.6,13.4,62.4*,TLR4-MyD88 conf=44.1*;BLA inh HeLa=84.3*
CCOC(=O)C1=C(C)NC(C)=C(C(=O)OC)C1c1cccc(Cl)c1Cl (configuration not stated),-14.8,2.3,/,-19.7,-10.7,1.3,
Cc1ccc(-c2cn3nc(-c4ccccc4)c(-c4ccccc4)nc3n2)cc1,12.8,/,38.9,4.8,-6.9,/,
CC(C)(C)NC(=O)NC(=O)CN1c2cccc3cccc(c23)S1(=O)=O,-4.0,-2.2,34.8,-4.8,5.2,/,
c1ccc(-c2cn3nc(-c4ccccc4)c(-c4ccccc4)nc3n2)cc1,3.0,1.1,31.4,5.8,2.2,51.8*,TLR4-MyD88 conf=43.5*;BLA inh HeLa=72.9*
O=C(Sc1cccc2cccnc12)c1ccc(F)cc1,/,/,/,13.7,20.3,28.7*,TLR4-MyD88 conf=26.4*;BLA inh HeLa=39.9*
Cc1ccc(C)c(Nc2ccc(C(=O)NCCc3ccccc3)cn2)c1,-11.6,5.0,38.7,-1.4,-1.2,-0.1,
O=C(O)c1cc(OCc2ccccc2)cc(OCc2ccccc2)c1,0.3,4.2,5.2,-4.3,-4.1,/,
O=C(Nc1c(-c2ccc(C(F)(F)F)cc2)nc2ncccn12)c1ccc(F)cc1,/,/,/,3.6,-1.9,/,
CCCc1cc(=O)n2c(nc3ccccc32)[nH]1,-9.2,-5.8,49.4*,2.0,3.9,1.1,
COc1cccc(CC(=O)Nc2nccs2)c1,1.1,-1.5,-0.2,-0.6,-1.8,25.8*,TLR4-MyD88 conf=-5.8;BLA inh HeLa=5.7
Cc1nn(-c2ccccc2)c2c1C(c1ccc(O)c(O)c1)N1C(=N2)C(Nc2ccccc2)=Nc2ccccc21 (configuration not stated),18.4,13.1,28.0,4.5,-3.3,57.0*,TLR4-MyD88 conf=52.2*;BLA inh HeLa=89.1*
CC(=C1SC(=S)NC1=O)c1ccc(Cl)c(O)c1,/,/,/,-2.6,-10.4,/,

# Assay outcomes from PubChem BioAssay.
